Not all results are given here.
aSyn 5UTR act: Activators via SNCA 5'UTR binding, MLPCN; alpha-synuclein 5'UTR reporter, activators screen; activity score, % (tested at 7.5 µM), hits read low; hit rate 7.1% among 300,000; AID 1814; in the data active = activity score below about -60%
Hits are given with their value; i = inactive.

SMILES	aSyn 5UTR act
NC(=O)C1=NOC(CNc2ncc(C(F)(F)F)cc2Cl)C1 (stereo unspecified)	-72.3
Cc1nc(-c2ccc(NC(=O)Cc3ccccc3)cc2)cs1	-164
CC1CN(C(=O)c2cccc(COc3ccccc3Cl)c2)CC(C)O1 (stereo unspecified)	-145
Cc1ccc(-c2nnc(CCC(=O)NCC3C4CC5CC(C4)CC3C5)o2)s1 (stereo unspecified)	-170
Oc1ccccc1C1NN=C(c2ccccc2)S1 (stereo unspecified)	-80
CC(C)c1ccc2c(c1)CCC1C(C)(CN)CCCC21C (stereo unspecified)	i
O=C(COc1ccc(Cl)cc1[N+](=O)[O-])NC1CCCCC1	-119
O=c1cc(NS(=O)(=O)c2ccccc2)nc(SCc2ccccc2Cl)[nH]1	i
Cc1nc(SC(C)C(=O)NCC2CCCO2)c2cc(-c3ccccc3)sc2n1 (stereo unspecified)	-107
COC(=O)CCc1sc(Nc2ccccc2)nc1-c1ccc(OC)cc1	-62
O=C1/C(=C/c2ccccc2)Oc2cc(OC(=O)N3CCOCC3)ccc21	-110
CC(=O)c1cccc(NC(=O)N2CCCc3ccccc32)c1	-130.9
O=C(Nc1cccc(-c2nc3ccccc3o2)c1)c1ccc(N2C(=O)C3C4C=CC(C4)C3C2=O)cc1 (stereo unspecified)	i
Cc1cc(C(=O)N/N=C/c2cccc3ccccc23)c(C)o1	-62.0
COc1cccc(/C=C/c2ccccn2)c1O	-98
COc1cccc(-c2cc(C(=O)NCc3cccs3)no2)c1	-156
CCCOc1ccc(/C=N/Nc2ccccc2[N+](=O)[O-])c(O)c1	i
O=C(c1ccccc1-c1nc(-c2ccc(Cl)cc2)no1)N1CCCC1	-251
CCC(C)c1ccc(Nc2ncccc2C#N)cc1 (stereo unspecified)	-176
CCNC(=S)N=Nc1c(O)[nH]c2ccc(C(C)C)cc12	i
O=C(Nc1nnc(C2CCCCC2)s1)c1ccco1	-177.9
Cc1ccc(-n2nc3c(N4CCC(C(=O)NCCc5cccs5)CC4)nnc(C)c3c2C)cc1	i
c1ccc2c(c1)Nc1cc3ccccc3cc1S2	-135.0
CN(Cc1ccccc1)S(=O)(=O)c1ccc(C(=O)Nc2nnc(C3CC3)o2)cc1	i
O=C(NNC1=NCCCCC1)Nc1cccc(Cl)c1	-135.9
SMILES	aSyn 5UTR act
CCc1c(C)[nH]c(C(=O)OCc2ccccc2)c1C	-75
CC(C)CCNC(=S)Nc1ccc([N+](=O)[O-])cc1	-63
COC(=O)c1ccc(N)nc1	-79
O=C(NC1CCCCC1)c1ccc(-c2ccccc2[N+](=O)[O-])o1	-83
Cc1nc2ccc(-c3nc4ccccc4o3)cc2[nH]1	-73
O=C1NCCN/C1=C\C(=O)c1ccc(Br)cc1	-120
COC(=O)c1c(C)[nH]c(C(=O)/C=C/c2ccccc2Cl)c1C	-302
Cc1ccc(/C(N)=N/OC(=O)CCCc2ccccc2)cc1	-68
N#C/C(=N\Nc1ccccc1F)C(=N)N1CCCCC1	-158
O=C1CSC(c2ccc(F)cc2)N1c1nc2ccccc2s1 (stereo unspecified)	-91
Cc1cccc(Oc2cc([N+](=O)[O-])cc3c2C(=O)Nc2ccccc2O3)c1	-68
COc1ccc(C2CC(c3cccs3)=NN2S(C)(=O)=O)cc1 (stereo unspecified)	-85
COc1ccc(C(=O)Nc2ccccc2C(=O)N/N=C/c2ccco2)cc1	-79
COc1ccc(OCc2cc(C(=O)NCC3CCOCC3)no2)c(Cl)c1	-140
O=C(/C=C\c1ccco1)Nc1nc(-c2ccccc2)cs1	-121.2
COc1ccc(NC(=O)Nc2ncccc2C)cc1	-157
Cc1nc(-c2ccc(NC(=O)CC(C)C)cc2)cs1	-143.3
O=C(c1ccco1)N1CCN(Cc2ccc(F)cc2Cl)CC1	-158
C=CCn1cccc(C(=O)Nc2ccc(F)cc2)c1=O	-101
O=C(Nc1ccc2oc(-c3ccccc3)nc2c1)c1cccs1	-294.8
c1ccc(CCNc2nc(-c3ccncc3)cs2)cc1	-114
COc1ccc2nc(N3CCC(C)CC3)c(C#N)cc2c1	-175.2
Cc1ccccc1OCC(=O)N/N=C/c1ccc([N+](=O)[O-])o1	-68
COCCNC(=O)Cc1c(C)c2c(cc(C)c3c(C(C)(C)C)coc32)oc1=O	-116
Nc1ccccc1-c1nnc(-c2ccccc2N)n1N	-113
SMILES	aSyn 5UTR act
O=C(Nc1nc(-c2cccc(Br)c2)cs1)Oc1ccccc1	-101
CCCc1cc(=O)n2c(nc3ccccc32)[nH]1	-66.4
COc1ccc(N/C=C2\CCc3ccccc3C2=O)cc1	i
CC(C)CC(=O)NC(=S)NNC(=O)c1ccc(NC(=O)C2CCCCC2)cc1	i
O=C(NCCSc1ccccc1)c1cccnc1	-100
O=C(NC(=S)Nc1ccccc1F)C1CCCCC1	-88
Cc1cc(NC(=O)Cc2ccsc2)ccc1Br	-112
Cc1ccc(OCc2cc(C(=O)NCC(C)(C)N3CCOCC3)no2)cc1C	-122
O=C(NCc1ccccc1)c1noc2c1CCCCC2	-133
O=[N+]([O-])c1ccc(-c2cnc(SCc3ccccc3Cl)[nH]2)cc1	-89
COc1ccc(CCN2CCCC(CN(C)C(=O)c3ccoc3)C2)cc1 (stereo unspecified)	-109
N#Cc1cn(-c2ccccc2)nc1-c1cc2ccccc2oc1=O	-63.2
Cn1c(=O)c(C(=O)NCc2ccccc2)c(O)c2ccccc21	-74
O=C1/C(=C/c2cccs2)SC(=S)N1CCC(=O)N1CCCCC1CCO (stereo unspecified)	-109
N/C(=N\OCc1ccc([N+](=O)[O-])cc1)c1ccncc1	-83.4
COCCn1c(C)cc(C(=O)CSc2ccc3ccccc3n2)c1C	-141
COc1ccc2nc(NC3=NCCC3)sc2c1	-179
O=C(O)c1ccc(N/N=C/c2c[nH]c3ccccc23)cc1	i
Fc1cccc(/C=N/NC(=S)Nc2ccccc2Cl)c1	-230.5
CC(=O)c1ccc(NC(=O)C2(c3ccccc3)CCOCC2)cc1	-118
O=C(N/N=C\c1c(O)ccc2ccccc12)c1cncc(Br)c1	i
CCc1nnc(NC(=O)c2cccc(NC(=O)C(C)C)c2)s1	-81
Cc1cc(O)c(NC(=O)c2ccco2)cc1C	-98
CCOC(=O)c1sc(=NC(=O)COc2ccccc2)n(C)c1C	-90
Oc1ccccc1C1CC(c2cccs2)=NC(c2ccc(Cl)cc2)N1 (stereo unspecified)	-94
SMILES	aSyn 5UTR act
CC(=O)Nc1cccc(NC(=O)Nc2ccc(C)c(Cl)c2)c1	-118
O=C(CSc1nnc(-c2ccccc2Br)o1)N1CCOCC1	-111.0
CCOC(=O)c1sc(NC(=O)c2ccc(Cl)s2)cc1C	-196
O=[N+]([O-])c1cccn2cc(-c3ccc(Br)cc3)nc12	-315
Nc1ccccc1C(=O)Nc1cccc2ccccc12	-204
CCN1CCN(c2cc(C)c3cc(NC(=O)CCC(=O)N4CCN(c5ccccc5OC)CC4)ccc3n2)CC1	-62
COc1cc(Cl)cc(/C=C/c2ccc3ccccc3n2)c1OC(C)=O	-126.7
C/C(=N\Nc1ccc(C)c(Cl)c1)c1cccnc1	-105
Cc1ccc(OCc2cc(C(=O)N3CCCC3)no2)cn1	-70
COc1ccc(OC)c(-c2cc(C(=O)Nc3c(C)nn(Cc4ccc(Cl)cc4)c3C)no2)c1	i
c1ccc(Sc2ncnc3c2oc2ccccc23)cc1	-180.2
Cc1ccc(S(=O)(=O)Oc2ccc(C)cc2/C=N/N=C2\NC(=O)C(C)S2)cc1 (stereo unspecified)	-66
CCCn1c(C)cc(C(=O)COc2ncnc3sccc23)c1C	-150
CC(C)(C)c1cc[n+](/C(C(=S)Nc2ccccc2F)=C(/[O-])c2ccc3c(c2)OCCO3)cc1	-74
Nc1cccc(-c2cnc3ccccc3n2)c1	-98.8
Nc1ccc2oc(-c3ccccn3)nc2c1	-133
CN(C(=O)Nc1ccc(Cl)cc1Cl)C1CCCC1	-118.1

Compound activity from PubChem BioAssay.
